This note sets out measurements from PMC11006913.

Numbering of substitutions follows the chain as printed.

Common to all, as to experiment: PBM; 200 nM protein, PBS
Common to all, as to conditions: dsDNA, one strand shown

For assay [1], the target named is T1, NKX2-4 (Homo sapiens, UniProt Q9H2Z4 175-261, P217L).
T1 sequence: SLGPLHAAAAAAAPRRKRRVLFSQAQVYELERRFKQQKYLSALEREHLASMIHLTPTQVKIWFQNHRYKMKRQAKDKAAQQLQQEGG

The target in assay [2] is T2, NKX2-4 (Homo sapiens, UniProt Q9H2Z4 175-261, T231S).
T2 sequence: T1 sequence with L43P, T57S

Assay [3] addresses T3, NKX2-4 (Homo sapiens, UniProt Q9H2Z4 175-261).
T3 sequence: T1 sequence with L43P

The target in assay [4] is T4, NKX2-4 (Homo sapiens, UniProt Q9H2Z4 175-261, R246Q).
T4 sequence: T1 sequence with L43P, R72Q

Assay [5] has as its target T5, NKX2-6 (Homo sapiens, UniProt A6NCS4 118-204, R150C).
T5 sequence: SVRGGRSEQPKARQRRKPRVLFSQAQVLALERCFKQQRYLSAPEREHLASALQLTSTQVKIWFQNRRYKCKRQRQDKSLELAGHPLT

In assay [6] the target is NKX3-2 (Homo sapiens, UniProt P78367 192-278, P234S).
The target in assay [7] is NKX3-2 (Homo sapiens, UniProt P78367 192-278).
Sequence of NKX3-2 (Homo sapiens, UniProt P78367 192-278) (P78367 192-278): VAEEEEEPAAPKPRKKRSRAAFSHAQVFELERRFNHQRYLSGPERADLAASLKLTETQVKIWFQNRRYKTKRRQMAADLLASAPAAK

Sequence of NKX3-2 (Homo sapiens, UniProt P78367 192-278, P234S) (P78367 192-278 P234S): as the sequence (P78367 192-278) above, with P43S counted along it

Regarding CCGAGACG, the binding signal in assay [1] was 9.51 upbm affinity estimate (log intensity, higher = more binding, comparable within an allelic series); in assay [2] it was 9.47 upbm affinity estimate (log intensity, higher = more binding, comparable within an allelic series); in assay [3], 9.47 upbm affinity estimate (log intensity, higher = more binding, comparable within an allelic series); in assay [4], 9.44 upbm affinity estimate (log intensity, higher = more binding, comparable within an allelic series).
Consider CTTCTCAA, for which the binding signal in assay [1] is 11.7 upbm affinity estimate (log intensity, higher = more binding, comparable within an allelic series); in assay [2] it was 11.9 upbm affinity estimate (log intensity, higher = more binding, comparable within an allelic series); in assay [3] it was 11.5 upbm affinity estimate (log intensity, higher = more binding, comparable within an allelic series); in assay [4], 11.9 upbm affinity estimate (log intensity, higher = more binding, comparable within an allelic series).
As to CCTGCGCG, the binding signal in assay [1] was 9.34 upbm affinity estimate (log intensity, higher = more binding, comparable within an allelic series); in assay [2], 9.28 upbm affinity estimate (log intensity, higher = more binding, comparable within an allelic series); in assay [3], 9.35 upbm affinity estimate (log intensity, higher = more binding, comparable within an allelic series); in assay [4], 9.37 upbm affinity estimate (log intensity, higher = more binding, comparable within an allelic series).
In the case of ACGCCTTG, the binding signal in assay [1] was 9.82 upbm affinity estimate (log intensity, higher = more binding, comparable within an allelic series); in assay [2], 9.81 upbm affinity estimate (log intensity, higher = more binding, comparable within an allelic series); in assay [3], 9.74 upbm affinity estimate (log intensity, higher = more binding, comparable within an allelic series); in assay [4] it was 9.73 upbm affinity estimate (log intensity, higher = more binding, comparable within an allelic series).
With GGCAGTCA, the binding signal in assay [1] is 10.1 upbm affinity estimate (log intensity, higher = more binding, comparable within an allelic series); in assay [2], 10 upbm affinity estimate (log intensity, higher = more binding, comparable within an allelic series); in assay [3] it was 9.98 upbm affinity estimate (log intensity, higher = more binding, comparable within an allelic series); in assay [4], 10.1 upbm affinity estimate (log intensity, higher = more binding, comparable within an allelic series).
In the case of GCAAGTGC, the binding signal was 11.9 upbm affinity estimate (log intensity, higher = more binding, comparable within an allelic series) in assay [1]; 12.1 upbm affinity estimate (log intensity, higher = more binding, comparable within an allelic series) in assay [2]; 11.7 upbm affinity estimate (log intensity, higher = more binding, comparable within an allelic series) in assay [3]; 12.2 upbm affinity estimate (log intensity, higher = more binding, comparable within an allelic series) in assay [4].
Take CTGCGTCC: the binding signal in assay [1] is 9.76 upbm affinity estimate (log intensity, higher = more binding, comparable within an allelic series); in assay [2], 9.72 upbm affinity estimate (log intensity, higher = more binding, comparable within an allelic series); in assay [3], 9.74 upbm affinity estimate (log intensity, higher = more binding, comparable within an allelic series); in assay [4], 9.78 upbm affinity estimate (log intensity, higher = more binding, comparable within an allelic series).
For the sequence ATGAGTAC, the binding signal in assay [1] is 12.4 upbm affinity estimate (log intensity, higher = more binding, comparable within an allelic series); in assay [2], 12.8 upbm affinity estimate (log intensity, higher = more binding, comparable within an allelic series); in assay [3], 12.3 upbm affinity estimate (log intensity, higher = more binding, comparable within an allelic series); in assay [4], 12.7 upbm affinity estimate (log intensity, higher = more binding, comparable within an allelic series).
Turning to ATCACACC, the binding signal in assay [1] was 9.96 upbm affinity estimate (log intensity, higher = more binding, comparable within an allelic series); in assay [2], 9.93 upbm affinity estimate (log intensity, higher = more binding, comparable within an allelic series); in assay [3], 9.81 upbm affinity estimate (log intensity, higher = more binding, comparable within an allelic series); in assay [4], 9.96 upbm affinity estimate (log intensity, higher = more binding, comparable within an allelic series).
Turning to GCCCTTAA, the binding signal in assay [1] is 12 upbm affinity estimate (log intensity, higher = more binding, comparable within an allelic series); in assay [2], 12.3 upbm affinity estimate (log intensity, higher = more binding, comparable within an allelic series); in assay [3] it was 12 upbm affinity estimate (log intensity, higher = more binding, comparable within an allelic series); in assay [4] it was 12.2 upbm affinity estimate (log intensity, higher = more binding, comparable within an allelic series).
For the sequence CCTCTTCA, the binding signal in assay [1] was 12.5 upbm affinity estimate (log intensity, higher = more binding, comparable within an allelic series); in assay [2], 12.8 upbm affinity estimate (log intensity, higher = more binding, comparable within an allelic series); in assay [3], 12.4 upbm affinity estimate (log intensity, higher = more binding, comparable within an allelic series); in assay [4] it was 13 upbm affinity estimate (log intensity, higher = more binding, comparable within an allelic series).
As for ACTTATCC, the binding signal in assay [1] was 11.9 upbm affinity estimate (log intensity, higher = more binding, comparable within an allelic series); in assay [2], 12.1 upbm affinity estimate (log intensity, higher = more binding, comparable within an allelic series); in assay [3], 11.7 upbm affinity estimate (log intensity, higher = more binding, comparable within an allelic series); in assay [4], 12.1 upbm affinity estimate (log intensity, higher = more binding, comparable within an allelic series).
Consider ACAAGTAC, for which the binding signal in assay [1] is 12.5 upbm affinity estimate (log intensity, higher = more binding, comparable within an allelic series); in assay [2], 12.9 upbm affinity estimate (log intensity, higher = more binding, comparable within an allelic series); in assay [5], 11.6 upbm affinity estimate (log intensity, higher = more binding, comparable within an allelic series); in assay [4] it was 12.9 upbm affinity estimate (log intensity, higher = more binding, comparable within an allelic series).
Regarding GGTACTCA, the binding signal in assay [1] is 12.5 upbm affinity estimate (log intensity, higher = more binding, comparable within an allelic series); in assay [2], 12.9 upbm affinity estimate (log intensity, higher = more binding, comparable within an allelic series); in assay [3] it was 12.4 upbm affinity estimate (log intensity, higher = more binding, comparable within an allelic series); in assay [4] it was 12.9 upbm affinity estimate (log intensity, higher = more binding, comparable within an allelic series); in assay [6] it was 12.5 upbm affinity estimate (log intensity, higher = more binding, comparable within an allelic series); in assay [7], 12.6 upbm affinity estimate (log intensity, higher = more binding, comparable within an allelic series).
